The results in this text go back to PubChem BioAssay AID463173 (ICCB-Longwood Screening Facility, Harvard Medical School, 2010).

The whole screen tested about 52,000 compounds, of which about 4,300 (8.3%) were called active. The entries come from a sample that favours actives as a whole. A number with no mark means an inactive call. Cut-off read from the data, not from the text of the source: active = survival mostly below about 52% (no sharp cut-off); inactive = mostly above about 56%.

For this experiment, the system named is DeltatarO mutant. As to the kind of experiment: growth inhibition of S. aureus wild type versus tarO mutant, primary screen, teichoic acid synthesis inhibitors, RN4220, OD600 (AID 463173). The following applies: OD600, 18 h, hits give low values, screened at 18.75 µg/mL (by protocol).
Consider `CC1CCN(S(=O)(=O)c2ccc(N3CCCCS3(=O)=O)cc2)CC1`, for which the survival was 71%.
In the case of `O=C(CSc1nnc2scc(-c3ccc(Cl)cc3)n12)Nc1cccc(C(F)(F)F)c1` it was 58%; in that of `CCOC(=O)c1sc2ccccc2c1S(=O)(=O)Nc1cccc(C(F)(F)F)c1`, 63%; in that of `O=C(CSc1nccn1Cc1ccc(F)cc1)NCc1ccc(F)cc1`, 71%.
To `Cc1ccc(S(=O)(=O)CC(=O)N2CCN(c3nc4c(F)cccc4s3)CC2)cc1` belongs -5% (active); to `O=C(Cn1nc(C(F)(F)F)c2c1CCCC2)Nc1ccc(F)c(Cl)c1`, 62%.
To `COC(=O)c1ccc(NC(=O)CN(Cc2ccccc2)S(=O)(=O)c2ccc(Cl)cc2)cc1` belongs 40% (active).
Regarding `CC(C)(C)OC(=O)N1CCC(c2c(C(=O)NCc3cccs3)cnn2-c2ccc(F)cc2F)CC1`, the survival is 72%.
In the case of `Cc1ccc(CNC(=O)CCCCn2c(=O)c3ccccc3n(Cc3ccc(C)cc3)c2=O)cc1` it was 67%; in that of `Cc1ccc(-c2c(CN3CCN(c4cc(Cl)ccc4C)CC3)csc2C)cc1`, 51%.
In the case of `COc1ccc(-c2nc3ccccc3o2)cc1NC(=O)c1cc([N+](=O)[O-])ccc1N1CCOCC1` it was 44% (active).
In the case of `Cc1ccc2oc(C(=O)Nc3c(C(=O)Nc4ccccc4)oc4ccccc34)cc(=O)c2c1` it was 73%.
For `Cc1ccc(C)c(C(=O)CSc2nc(-c3ccccc3)nc3c2CCCC3)c1`, the survival is 2% (active).
To `Cc1ccc(CNc2nc3ccccc3c3nc(-c4cccc(C)c4)nn23)cc1` belongs 18% (active); to `COC(=O)Nc1ccc(S(=O)(=O)N2CCCCC2)cc1`, 107%.
In the case of `Cc1ccc(-n2ncc3c(N4CCCCCC4)ncnc32)cc1C` it was 86%.
Turning to `CCC(=O)NC1CC(=O)N(c2ccc3c(c2)OCCO3)C1` (stereo not given), the survival was 82%.
To `CCc1ccc(NC(=O)CN2C(=O)CCSc3ccccc32)cc1` belongs 86%; to `COc1cccc(CNC(=O)C(=O)NCC(c2ccco2)S(=O)(=O)c2cccs2)c1` (stereo not given), 94%; to `CCc1ccc(-n2nc(CO)c(C(=O)NCc3cccnc3)n2)cc1`, 51%.
In the case of `CCOC(=O)c1sc(=S)n(C)c1C` it was 88%; in that of `CCOC(=O)c1c(NC(=O)c2cc(=O)c3c(C)cc(C)cc3o2)sc2c1CCC2`, 61%.
Take `COc1cccc(NC(=O)CSc2nnc(COc3ccc(Cl)cc3)o2)c1`: the survival was 57% (active).
To `CC1=Nc2cc(C(=O)NCCc3ccc(Cl)cc3)ccc2Sc2ccc(C)cc21` belongs 56%.
In the case of `O=C(NCCc1csc(-c2cccc(F)c2)n1)c1ccco1` it was 94%.
With `CCN(CC)C(=O)CSc1nc2cc3c(cc2c(=O)n1CCCC(=O)NCc1ccc(OC)cc1)OCO3`, the survival is 71%.
Regarding `COc1ccccc1CNC(=O)c1ccc2c(c1)N(Cc1cc(C)ccc1C)C(=O)c1ccccc1S2`, the survival was 68%.
To `O=c1c2ccccc2n(Cc2cccc(Cl)c2)c(=O)n1Cc1ccccc1` belongs 124%; to `CCN1C(=O)c2ccccc2S(=O)(=O)c2ccc(C(=O)NCc3ccc(F)cc3)cc21`, 59%; to `O=C(O)c1cc(NC2(c3ccccc3)C(=O)c3ccccc3C2=O)ccc1Cl`, 87%.
To `O=C(NCc1ccccc1)c1ccc(NC(=O)c2nsc3ccccc23)cc1` belongs 61%; to `CCOc1ccc(CCNC(=O)C2Cc3ccccc3N2C(=O)CC)cc1OCC` (stereo not given), 93%.
Take `O=C(NCCn1cc(SCc2ccc(C(F)(F)F)cc2)c2ccccc21)c1cccs1`: the survival is 95%.
In the case of `Cc1cccc(CS(=O)(=O)c2ncc(Cl)c(C(=O)Nc3nnc(C(C)C)s3)n2)c1` it was 28% (active).
In the case of `Cc1cccc(CSc2nc(=O)c3c(n2C)NC(=O)CC3c2cccc(O)c2)c1` (stereo not given) it was 46%.
Take `CC(C)NC(=O)N1[C@H](c2cccs2)[C@@H](C)C(=O)[C@@H](C)[C@@H]1c1cccs1`: the survival is 51%.
`O=C(NCc1ccccc1)C(=O)NCC(c1cccs1)S(=O)(=O)c1cccs1` (stereo not given): the survival was 91%.
In the case of `O=C(NCCS(=O)(=O)N1CCN(c2ccccc2F)CC1)c1cc(=O)c2ccccc2o1` it was 71%; in that of `Cc1ccccc1-c1noc(-c2ccc(NC3CCCC3)c([N+](=O)[O-])c2)n1`, 66%; in that of `COc1ccc(NC(=O)C(Cc2c[nH]c3ccccc23)NC(=O)OC(C)(C)C)cc1` (stereo not given), 48%.
To `Cc1ccc2c(c1)C(c1ccccc1)N(C(=O)Cc1ccc(F)cc1)CC(=O)N2` (stereo not given) belongs 55%; to `CSc1ccc(CNC(=O)CCn2ccc3cc(S(=O)(=O)N4CCCC4)ccc32)cc1`, 100%.
In the case of `COc1ccccc1Cc1nc2ccccc2nc1SCC(=O)Nc1cc(Cl)ccc1OC` it was 73%; in that of `Cc1ccc(C(=O)CCC(=O)Nc2ccc(C)cc2C)cc1`, 115%; in that of `Nc1nnc(CC(=O)N2CCCC2)s1`, 99%.
Take `CCOc1ccc(S(=O)(=O)NCCc2sc(-c3ccc(C)cc3)nc2C)cc1`: the survival was 102%.
In the case of `Cc1nc2nc(NCc3cccc(Cl)c3)[nH]n2c(=O)c1Cc1ccccc1` it was 78%; in that of `CCSc1oc(-c2ccc(F)cc2)nc1S(=O)(=O)c1ccc(C)cc1`, 45%; in that of `Cc1cc(C)c(NC(=O)C2CCN(c3nc4ccccc4[nH]3)CC2)c(C)c1`, 102%.
In the case of `Cc1cc(C)nc(Nc2nc3ccccc3c(=O)[nH]2)n1` it was 74% (active); in that of `COc1ccc(CC(=O)N2CCc3cc(OC)c(OC)cc3C2COc2ccc(F)cc2)cc1` (stereo not given), 67%; in that of `Cc1ccc(/C=C/c2nc3ccccc3n2S(=O)(=O)c2cccc(Cl)c2)cc1`, 77%.
In the case of `COc1ccc(-c2nnn(CC(=O)N(Cc3ccccc3)C(C)C(=O)NC3CCCC3)n2)cc1OC` (stereo not given), the survival is 84%.
In the case of `CC1CCCCN1C(=O)CSc1c2c(nc3cc(Cl)ccc13)CCCC2` (stereo not given), the survival was -6% (active).
In the case of `COc1ccc(C2=C(Nc3ccc(Br)c(C)c3)c3ccccc3C2=O)cc1` it was 0% (active); in that of `COc1cccc(C(=O)N2c3nc(-c4ccco4)nn3C3(CCCCC3)[C@@H]3CCCC[C@@H]32)c1`, 95%; in that of `Cc1cc(C)c2c(-n3cccc3)c(C(=O)NCCc3ccccc3)sc2n1`, 90%.
In the case of `Cc1ccc(C(=O)Nc2cccc(OCc3cc(=O)n4c5c(sc4n3)CCCC5)c2)cc1` it was 118%; in that of `Cc1ccc(C(=O)Nc2cccc(C(=O)O)c2)cc1S(=O)(=O)N1CCCC1`, 81%; in that of `CCOC(=O)C1(C)C=C(Nc2ccc(C(N)=O)cc2)C(=O)N1c1ccccc1` (stereo not given), 68%.
As to `Cc1cc(C)c(S(=O)(=O)Nc2ccc3oc(C)c(C(=O)OC(C)C)c3c2)cc1C`, the survival was 48% (active).
In the case of `CCCNC(=O)CSc1nc2ccccc2nc1Cc1ccc(Cl)cc1` it was 74%; in that of `Fc1ccccc1C(NCCc1ccc(Cl)cc1)c1nnc(-c2ccccc2)o1` (stereo not given), -9% (active); in that of `Cc1ccc(-c2ccc(=O)n(CC(=O)NC(C)c3ccccc3)n2)cc1` (stereo not given), 69%.
To `CCOC(=O)c1cc2oc(C)cc2n1CC(=O)NC1CC1` belongs 86%; to `CCOC(=O)c1ccc(N2C(=O)Cc3cc(OCC)c(OCC)cc3C2c2ccccc2)cc1` (stereo not given), 117%; to `Cn1c(-c2ccccc2)cnc1NCc1ccccc1O`, 46% (active).
In the case of `N#Cc1c[nH]n2c(NC3CCCCC3)c(-c3ccccc3F)nc12` it was 56%; in that of `CC(C)NC(=O)C1CCN(c2nc3ccccc3nc2C(F)(F)F)CC1`, 101%; in that of `CCCn1c(=NC(=O)c2cc3ccccc3o2)c(C(=O)OCC)cc2c(=O)n3ccccc3nc21`, 27% (active).
Turning to `CCOC(=O)c1cnc(N2CCN(c3cccc(C)c3C)CC2)c2ccccc12`, the survival was 77%.
As for `O=C(c1ccccc1Cl)N(Cc1ccco1)c1ccccn1`, the survival is 55%.
In the case of `Cc1ccc(S(=O)(=O)Cc2ccc(C(=O)NCCc3ccc(Cl)cc3)o2)cc1` it was 56%; in that of `COc1ccccc1CNc1nc2ccccc2c2nc(-c3cccnc3)nn12`, 48% (active).
To `CCc1ccc(NC(=O)CC2C(=O)N(c3cccc(C)c3)C(=O)N2Cc2ccc(F)cc2)cc1` (stereo not given) belongs 89%; to `CCOc1ccc(-n2nc(CO)c(C(=O)NCc3ccc(Cl)cc3)n2)cc1`, 43% (active); to `CCOC(=O)C1CCN(C(=O)Cn2ncc3c4ccccc4n(Cc4ccccc4F)c3c2=O)CC1`, 84%.
Consider `CCNC(=O)C1CN(S(=O)(=O)c2ccccc2)CCN1S(=O)(=O)c1ccccc1` (stereo not given), for which the survival is 75%.
In the case of `COc1ccc2c(c1)c1c(c(=O)n(-c3ccc(F)c(Cl)c3)c(=O)n1Cc1ccccc1C)n2C` it was 83%.
To `O=C(Nc1ccccc1C(=O)OCc1cc(=O)n2c3c(sc2n1)CCCC3)c1ccc(Cl)cc1` belongs 0% (active); to `CC1(c2ccccc2)CC(C)(C)N(C(=O)c2cccc(Cl)c2)c2ccccc21` (stereo not given), 8% (active).
To `O=C(Nc1ccc(C(F)(F)F)cc1)c1cc(S(=O)(=O)N2CCCc3ccccc32)ccc1F` belongs 101%.
For the compound `CCC(=O)N1CCc2cc(CNC(=O)Nc3cc(C)ccc3C)ccc21`, the survival was 84%.
To `O=c1[nH]c(-c2ccc(S(=O)(=O)N3CCCC3)cc2)nc2sc3c(c12)CCCC3` belongs 120%; to `CCC(O)c1nc2ccccc2n1Cc1cccc(Cl)c1` (stereo not given), 83%.
To `Cc1nc2nc(NC(=O)C(C)C)[nH]n2c(=O)c1Cc1ccccc1` belongs 98%; to `COc1ccc(C2=NC(C)(C)N(CC(=O)Nc3cccc(C)c3)C2=O)cc1`, 76%; to `Cc1ccc(N2CCN(C(=O)c3cnn(-c4ccc(F)cc4F)c3C3CCN(C(=O)OC(C)(C)C)CC3)CC2)c(C)c1`, 91%.
In the case of `CN(C(=O)c1c2c(nc3ccccc13)C(=O)N(C1CCCCC1)C2)c1ccc(F)cc1`, the survival was 0% (active).
To `COc1ccccc1C(=O)Nc1c(C(=O)NC(C)(C)C)oc2ccccc12` belongs 99%.
